Here are results for six compounds from PubChem BioAssay.

Activity calls are given as the source filed them.

The nature of assay [1]: small molecules captured by biotinylated probe aFSTL3 – biochemical, small-molecule microarray, fluorescence 635/667, stem cell growth factor project, primary screen (AID 1064).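 Further: measures binding of the biotinylated anti-FSTL3 antibody to printed compounds.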 Particulars: higher = more signal.
A short description of assay [2]: binders from COS7 lysate, DM2A8 probe, primary screen, torsin A project, cell lysate, small-molecule microarray, fluorescence 635/667 (AID 1065). Particulars: higher = more signal, COS7 lysate expressing mutant human TOR1A.
A short description of assay [3]: small molecules captured by biotinylated probe aFGF2 – biochemical, small-molecule microarray, fluorescence 635/667, stem cell growth factor project, primary screen (AID 1067).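 Further: measures binding of biotinylated aFGF2 protein to printed compounds on slides; z-score merges feature fluorescence and signal-to-noise across triplicate slides.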 Particulars: higher = more signal.
A short description of assay [4]: small molecules captured by biotinylated probe aFGF10 – biochemical, small-molecule microarray, fluorescence 635/667, stem cell growth factor project, primary screen (AID 1071).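 Further: score merges 667 nm spot intensity and signal to noise from triplicate slides.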 Particulars: higher = more signal.
In assay [5] the target is Neurogenic locus notch homolog protein 2 (Homo sapiens) (UniProt Q04721). Kind of assay: small molecules binding Notch2 protein – biochemical, small-molecule microarray, 635 nm fluorescence, stem cell growth factors, primary screen (AID 1073). Particulars: higher = more signal.
The target in assay [6] is Pro-neuregulin-1, membrane-bound isoform (Homo sapiens) (UniProt Q02297). Kind of assay: small molecules binding neuregulin-1 protein – biochemical, small-molecule microarray, fluorescence 635/667, psychiatric disease protein project, primary screen (AID 1075).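 Further: score combines 667 nm spot fluorescence with signal to noise.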 Particulars: NRG1 binding, 635 nm fluorescence, higher = more signal.
In assay [7] the test system is Neuregulin-1 EGF-like domain. Kind of assay: small molecules binding NRG1 EGF domain – biochemical, small-molecule microarray, 635 nm fluorescence, primary screen (AID 1081).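 Further: binding of the protein to compounds printed on small-molecule microarray slides.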 Particulars: higher = more signal.
Assay [8] can be described thus: FRG1 expression reporter modulators in myotubes – cell-based, C2C12 myotubes, firefly/Renilla luciferase, luminescence, FRG1 inhibition for FSHD, primary screen (AID 1084). Particulars: FRG1 promoter luciferase, higher = more signal, called active from +8 up or from −8 down.
Assay [9] is described as follows: small molecules captured by biotinylated probe aFST – biochemical, small-molecule microarray, fluorescence 635/667, stem cell growth factor project, primary screen (AID 1086).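 Further: score merges 667 nm fluorescence with signal-to-noise of each printed compound spot.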 Particulars: higher = more signal.
Assay [10] can be described thus: binders of probe aHhip on microarray, primary screen, stem cell growth factor project, biochemical, small-molecule microarray, fluorescence 635/667 (AID 1087).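 Further: score merges spot fluorescence at 667nm with spot signal to noise ratio.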 Particulars: higher = more signal.
For assay [11], the system named is PRMT1 (protein arginine N-methyltransferase 1). Kind of assay: small molecules binding arginine methyltransferase PRMT1 – biochemical, small-molecule microarray, 635 nm fluorescence, primary screen (AID 1088).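 Further: binding of Prmt1 protein to compounds spotted on small-molecule microarray slides.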 Particulars: higher = more signal.
Assay [12] in a line: growth effects on S. cerevisiae YJM789 – YJM789 clinical isolate, OD600, 24 h, basal, primary screen (AID 1089).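 Further: growth of clinical yeast isolate S. cerevisiae YJM 789 seeded 1000 cells per well; test concentration not given here.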 Particulars: higher = more signal, called active from +8 up or from −8 down.
Assay [13] in a line: S. pombe growth modifiers, basal conditions – strain 972, OD600, 24 h, no modulator, primary screen (AID 1090).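 Further: basal condition with compound alone and no growth modifier present; test concentration not given here.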 Particulars: S. pombe 972 growth, higher = more signal, called active from +8 up or from −8 down.
Assay [14] is described as follows: budding yeast growth modifiers under rapamycin – strain BY4716, OD600, 96 h, primary screen (AID 1091). Further: test concentration not given here. Particulars: S. cerevisiae BY4716 + rapamycin, higher = more signal, called active from +8 up or from −8 down.
In assay [15] the target is Torsin-1A-interacting protein 2 (Homo sapiens) (UniProt Q8NFQ8). Kind of assay: small molecules binding lysate-expressed LULL1 – cell lysate, human LULL1 lysate, 635/667 nm fluorescence, primary screen (AID 1092).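 Further: probe is lysate of COS7 cells overexpressing human LULL1; score merges per-feature 667 nm fluorescence with signal-to-noise.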 Particulars: small-molecule microarray, hLULL1 lysate binding, 635 nm fluorescence; higher = more signal.
The nature of assay [16]: optical density change of DRC41 E. coli – strain DRC41, OD650, 24 h, E. coli filamentation project, primary screen (AID 1093).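 Further: MC1000 strain lacking acrAB efflux and sulA so SOS filamentation is blocked; test concentration not given here.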 Particulars: E. coli DRC41 growth, higher = more signal, called active from +8 up or from −8 down.
Assay [17] is described as follows: probe aLefty2 binding to arrayed compounds – biochemical, biotinylated probe, 635/667 nm fluorescence, primary screen (AID 1094).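 Further: score merges spot fluorescence near 667 nm with spot signal-to-noise ratio.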 Particulars: small-molecule microarray, higher = more signal.
Assay [18] has as its system Noggin (protein binding on small-molecule microarray). Kind of assay: small molecules binding Noggin protein – biochemical, 635/667 nm fluorescence, primary screen (AID 1095).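 Further: score merges 667 nm feature fluorescence with signal to noise over triplicate slides.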 Particulars: 635 nm fluorescence, higher = more signal.
The target of assay [19] is Neurogenic locus notch homolog protein 3 (Homo sapiens) (UniProt Q9UM47). Kind of assay: small molecules binding NOTCH3 protein – biochemical, 635/667 nm fluorescence, primary screen (AID 1096). Particulars: small-molecule microarray, 635 nm fluorescence, higher = more signal.
Assay [20] can be described thus: probe aEGFR binding to arrayed compounds – biochemical, biotinylated probe, 635/667 nm fluorescence, primary screen (AID 1097).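 Further: probe is a biotinylated anti-EGFR antibody binding compounds printed on slides; score combines fluorescence near 667 nm and signal to noise of each spot.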 Particulars: small-molecule microarray, higher = more signal.

Sequence of Neurogenic locus notch homolog protein 3 (Homo sapiens) (Q9UM47 whole entry, looked up): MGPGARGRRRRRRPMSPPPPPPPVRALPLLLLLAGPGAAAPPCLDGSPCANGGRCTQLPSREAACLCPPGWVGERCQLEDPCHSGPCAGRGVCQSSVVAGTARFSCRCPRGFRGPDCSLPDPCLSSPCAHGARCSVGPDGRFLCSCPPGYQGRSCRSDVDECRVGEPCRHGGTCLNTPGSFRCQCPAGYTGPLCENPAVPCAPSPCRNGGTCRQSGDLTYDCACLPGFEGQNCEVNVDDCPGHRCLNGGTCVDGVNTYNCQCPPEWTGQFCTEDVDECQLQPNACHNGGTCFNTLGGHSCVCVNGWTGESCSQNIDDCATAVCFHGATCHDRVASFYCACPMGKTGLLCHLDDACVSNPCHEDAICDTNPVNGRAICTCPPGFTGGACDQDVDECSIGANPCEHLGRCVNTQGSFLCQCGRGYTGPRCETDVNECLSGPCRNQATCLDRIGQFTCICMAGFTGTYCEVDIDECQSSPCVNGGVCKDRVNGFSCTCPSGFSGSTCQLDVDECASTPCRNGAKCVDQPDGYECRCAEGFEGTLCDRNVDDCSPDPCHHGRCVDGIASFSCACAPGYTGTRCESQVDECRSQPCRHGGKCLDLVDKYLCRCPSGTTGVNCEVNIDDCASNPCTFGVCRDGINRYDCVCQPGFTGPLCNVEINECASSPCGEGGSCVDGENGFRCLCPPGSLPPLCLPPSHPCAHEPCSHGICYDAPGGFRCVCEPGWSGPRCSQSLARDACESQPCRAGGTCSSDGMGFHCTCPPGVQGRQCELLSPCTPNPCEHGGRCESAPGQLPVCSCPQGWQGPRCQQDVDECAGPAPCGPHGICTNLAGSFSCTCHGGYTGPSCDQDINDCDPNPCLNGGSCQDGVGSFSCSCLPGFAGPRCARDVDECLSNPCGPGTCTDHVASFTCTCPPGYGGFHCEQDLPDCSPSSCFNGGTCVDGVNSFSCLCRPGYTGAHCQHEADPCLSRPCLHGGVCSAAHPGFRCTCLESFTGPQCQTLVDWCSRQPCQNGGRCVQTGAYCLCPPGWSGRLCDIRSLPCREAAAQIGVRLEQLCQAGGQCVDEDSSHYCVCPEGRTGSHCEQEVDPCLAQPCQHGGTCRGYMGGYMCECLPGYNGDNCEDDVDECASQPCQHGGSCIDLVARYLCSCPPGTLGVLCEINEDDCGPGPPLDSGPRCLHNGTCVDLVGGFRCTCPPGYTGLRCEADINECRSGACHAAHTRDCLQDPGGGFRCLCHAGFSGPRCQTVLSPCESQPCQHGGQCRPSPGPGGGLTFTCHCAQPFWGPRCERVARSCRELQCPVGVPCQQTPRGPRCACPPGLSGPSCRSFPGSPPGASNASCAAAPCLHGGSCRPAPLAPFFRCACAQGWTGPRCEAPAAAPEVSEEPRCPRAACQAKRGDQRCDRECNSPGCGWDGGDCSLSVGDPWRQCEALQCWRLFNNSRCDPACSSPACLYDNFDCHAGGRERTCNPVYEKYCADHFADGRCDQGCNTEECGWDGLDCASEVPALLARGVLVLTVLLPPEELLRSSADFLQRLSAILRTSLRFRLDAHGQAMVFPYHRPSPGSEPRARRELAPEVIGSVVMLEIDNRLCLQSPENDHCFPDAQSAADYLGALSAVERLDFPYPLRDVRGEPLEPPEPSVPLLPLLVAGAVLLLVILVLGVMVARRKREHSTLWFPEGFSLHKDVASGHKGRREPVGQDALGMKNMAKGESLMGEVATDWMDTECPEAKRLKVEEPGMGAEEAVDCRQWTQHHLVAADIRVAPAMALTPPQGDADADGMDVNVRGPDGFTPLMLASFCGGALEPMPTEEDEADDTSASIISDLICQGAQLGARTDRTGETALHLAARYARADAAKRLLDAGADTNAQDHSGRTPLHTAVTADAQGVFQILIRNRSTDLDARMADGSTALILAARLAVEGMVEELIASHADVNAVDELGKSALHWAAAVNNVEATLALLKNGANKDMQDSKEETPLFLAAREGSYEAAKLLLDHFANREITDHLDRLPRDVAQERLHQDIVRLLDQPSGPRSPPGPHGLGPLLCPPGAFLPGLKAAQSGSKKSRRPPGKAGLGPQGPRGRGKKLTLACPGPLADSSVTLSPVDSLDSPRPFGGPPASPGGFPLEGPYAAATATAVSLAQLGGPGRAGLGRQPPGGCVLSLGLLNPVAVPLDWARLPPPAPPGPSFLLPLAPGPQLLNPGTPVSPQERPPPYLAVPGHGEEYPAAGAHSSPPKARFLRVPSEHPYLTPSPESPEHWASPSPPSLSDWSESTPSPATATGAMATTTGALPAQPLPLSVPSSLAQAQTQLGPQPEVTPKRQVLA
Sequence of Pro-neuregulin-1, membrane-bound isoform (Homo sapiens) (Q02297 whole entry, looked up, the tested form may be a part, canonical isoform): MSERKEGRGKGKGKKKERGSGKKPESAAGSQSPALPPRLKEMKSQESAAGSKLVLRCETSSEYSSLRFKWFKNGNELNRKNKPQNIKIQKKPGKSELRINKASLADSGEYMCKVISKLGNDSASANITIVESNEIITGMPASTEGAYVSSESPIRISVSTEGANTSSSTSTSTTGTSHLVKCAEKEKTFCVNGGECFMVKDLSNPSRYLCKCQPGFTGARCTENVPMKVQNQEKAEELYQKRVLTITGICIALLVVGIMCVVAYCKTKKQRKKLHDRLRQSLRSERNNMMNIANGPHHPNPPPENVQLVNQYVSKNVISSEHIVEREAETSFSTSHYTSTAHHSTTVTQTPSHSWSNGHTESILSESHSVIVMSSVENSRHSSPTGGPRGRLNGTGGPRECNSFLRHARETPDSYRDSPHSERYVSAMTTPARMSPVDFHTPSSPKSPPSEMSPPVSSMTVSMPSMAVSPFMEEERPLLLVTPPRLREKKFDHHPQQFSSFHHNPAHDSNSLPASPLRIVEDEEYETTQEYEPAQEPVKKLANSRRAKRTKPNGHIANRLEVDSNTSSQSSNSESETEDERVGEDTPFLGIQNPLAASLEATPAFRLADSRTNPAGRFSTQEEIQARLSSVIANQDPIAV
Sequence of Torsin-1A-interacting protein 2 (Homo sapiens) (Q8NFQ8 whole entry, looked up): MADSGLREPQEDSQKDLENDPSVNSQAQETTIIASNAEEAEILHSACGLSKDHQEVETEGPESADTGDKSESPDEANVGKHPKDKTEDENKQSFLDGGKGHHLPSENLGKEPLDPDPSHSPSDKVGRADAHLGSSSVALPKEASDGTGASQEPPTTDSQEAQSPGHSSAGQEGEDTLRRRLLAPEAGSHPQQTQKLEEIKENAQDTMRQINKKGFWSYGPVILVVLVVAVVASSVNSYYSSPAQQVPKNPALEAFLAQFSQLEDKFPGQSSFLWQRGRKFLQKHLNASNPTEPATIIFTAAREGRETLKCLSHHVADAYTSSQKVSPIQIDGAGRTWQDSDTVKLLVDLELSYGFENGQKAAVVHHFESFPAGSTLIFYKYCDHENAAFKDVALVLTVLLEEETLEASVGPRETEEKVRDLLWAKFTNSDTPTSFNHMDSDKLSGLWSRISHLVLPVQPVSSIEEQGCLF

Regarding `COC(=O)[C@@]1(Cc2ccccc2N=[N+]=[N-])COC(c2ccc(OCCCO)cc2)=N1`, the composite z-score is 1.34 in assay [1]; 2.03 in assay [2]; -0.0706 in assay [3]; -0.282 in assay [4]; 0.0164 in assay [5]; 1.24 in [6]. Further, the composite z-score was found to be 1.21 in assay [7]; 0.498 in assay [9]; 0.0176 in [10]; 1.24 in assay [11]; 2.08 in assay [15]; 0.137 in assay [17]. Besides, the values for the composite z-score in assay [18], in [19] and in assay [20] were -0.353, 0.0418 and -0.0762, respectively. Also, the z-score is -0.904 (inactive) in assay [8]; -1.33 (inactive) in assay [12]; -11 (active) in assay [13]; -1.99 (inactive) in assay [14]; -0.574 (inactive) in [16].

As to `COCCCNC(=O)[C@@]1(c2ccc([N+](=O)[O-])cc2)CC(=O)N(CC23CC4CC(CC(C4)C2)C3)[C@@H]1c1ccc(CO)cc1`, the composite z-score is -0.46 in assay [1]; 0.666 in [2]; -0.0453 in assay [3]; 0.264 in assay [4]; 1.36 in assay [5]; 0.43 in assay [6]. The composite z-score is 1.17 in assay [7]; 0.573 in assay [9]; -0.0296 in assay [10]; 1.54 in assay [11]; 2.28 in assay [15]; 0.0054 in assay [17]. In addition, the composite z-score in [18] was 1.54; in assay [19], 1.08; in assay [20], 0.0117. The z-score in assay [8] is -2.08 (inactive); in [12], 0.38 (inactive); in assay [13], -0.634 (inactive); in [14], -0.101 (inactive); in assay [16], 1.45 (inactive).

In the case of `C=CCNC(=O)[C@@H]1[C@H]2C(=O)O[C@H](c3ccccc3)[C@H](c3ccccc3)N2[C@H](c2ccc(OCCO)cc2)[C@@]12C(=O)Nc1ccccc12`, the composite z-score was 0.511 in [1]; 0.0949 in assay [2]; -0.116 in assay [3]; 0.405 in assay [4]; 0.117 in assay [5]; 1.51 in [6]. Further, the composite z-score in assay [7] is 1.23; in assay [9] it was 0.627; in assay [10], -0.513; in assay [11] it was 1.55; in [15], 2.46; in [17] it was -0.175. Moreover, the composite z-score in assay [18] was 1.28; in [19], 1.09; in assay [20], -0.197. The z-score in assay [8] is -1.05 (inactive); in [12], -1.2 (inactive); in assay [13], 0.406 (inactive); in assay [14], 2.21 (inactive); in assay [16], 0.462 (inactive).

On to `CN(C)C(=O)[C@@]1(CCC(=O)OC(C)(C)C)N=C(c2ccc(OCCCO)cc2)O[C@H]1c1ccccc1`, for which the composite z-score in [1] was 1.01; in assay [2], 2.11; in assay [3], 0.112; in assay [4], 0.31; in assay [5], -0.282; in assay [6] it was 1.92. Moreover, the composite z-score in assay [7] is 1.33; in [9], 0.356; in [10], 0.597; in [11], 1.41; in assay [15] it was 3.55; in [17], 0.346. The composite z-score amounted to 0.94 in assay [18], 0.0453 in [19] and 0.0197 in [20]. For the same compound, the z-score in assay [8] was -0.624 (inactive); in [12], -0.365 (inactive); in assay [13] it was -0.0946 (inactive); in assay [14], -0.213 (inactive); in assay [16] it was -0.444 (inactive).

Turning to `COC(=O)c1ccc(OC)c(/C=C\CC(OC(C)=O)c2ccccc2)c1` (stereo not given), the composite z-score in assay [1] is 0.428; in [2], -0.284; in assay [3], -0.138; in assay [4] it was 0.229; in assay [5], 1.2; in [6] it was 0.993. In addition, the composite z-score in [7] is 0.971; in [9], -0.405; in assay [10] it was 0.206; in assay [11], 0.31; in assay [15] it was 0.879; in [17], -0.208. Also, the composite z-score is 0.0928 in [18], 0.275 in assay [19] and -0.115 in [20]. For the same compound, the z-score is -1.21 (inactive) in assay [8]; -1.71 (inactive) in assay [12]; -1.34 (inactive) in [13]; -0.0987 (inactive) in assay [14]; 0.759 (inactive) in assay [16].

For `COC(=O)C(CC#Cc1ccc2c(c1)[C@]1(C(=O)N2)[C@H](C(=O)NC[C@H](O)c2ccccc2)[C@H]2C(=O)O[C@H](c3ccccc3)[C@H](c3ccccc3)N2[C@@H]1c1ccc(OCCO)cc1)C(=O)OC`, the composite z-score in assay [1] is 1.4; in [2], 1.2; in [3] it was 0.225; in assay [4], 0.641; in assay [5], 1.37; in assay [6], 1.41. The composite z-score in [7] was 1.3; in [9] it was 2.31; in [10] it was -0.447; in assay [11], 1.54; in [15], 3.62; in assay [17] it was 0.14. Moreover, the composite z-score turned out to be 1.87 in assay [18], 1.05 in assay [19] and 0.345 in assay [20]. In addition, the z-score in assay [8] is 1.9 (inactive); in assay [12] it was 2.7 (inactive); in [13], 1.16 (inactive); in assay [14] it was 3.93 (inactive); in assay [16], -0.207 (inactive).
